We go through 32 molecules from PubChem BioAssay (NCATS).

Assay [1] in a line: Primary qHTS for small molecule stabilizers of the endoplasmic reticulum resident proteome: Secreted ER Calcium Modulated Protein (SERCaMP) assay (AID 1508630). An outline of the steps: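 The SH-SY5Y reporter protocol was run at 3 concentrations up to 38.3 uM (primary) or 11 concentrations (follow-up): 16 h compound, 100 nM thapsigargin for 4 h, then extracellular luciferase luminescence.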

Assay [2] in a line: A High-Content qHTS Against Drug Library for the Identification of Small Molecules that Inhibit DYT1 Early Onset Primary Dystonia-Associated Cell Pathology (AID 1645839; calls by dose curve; note: potency is the fitted concentration of half-maximal effect). An outline of the steps: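 Induced EGFP-delE TorsinA cells are imaged after 48 h of compound treatment. Punctate fusion-protein distribution gives the %pathology value, while nuclei counts flag toxicity. Wild-type EGFP-hTOR1A cells define the normal pattern.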

The target of assay [3] is Cytochrome P450 2D6 (Homo sapiens) (UniProt P10635). The assay is described as follows: Cytochrome P450 family 2 subfamily D member 6 (CYP2D6) small molecule antagonists: luciferase biochemical (cell-free) qHTS assay (AID 1645840; active = well fitted curve in the direction sought with a large enough effect in the repeat runs; an effect the other way counts as inactive or inconclusive; note: nearly all actives have a fitted effect of over 55% in size; note: potency is the fitted concentration of half-maximal effect). An outline of the steps: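 P450-Glo CYP2D6 system: proluciferin substrate converted by enzyme to luciferin, read by luminescence proportional to activity. Enzyme-substrate mix with compound 10 min at room temperature, then NADPH regeneration 1 h before detection reagent.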

Assay [4] addresses Cytochrome P450 2C9 (Homo sapiens) (UniProt P11712). The assay is described as follows: Cytochrome P450 family 2 subfamily C member 9 (CYP2C9) small molecule antagonists: luciferase biochemical (cell-free) qHTS assay (AID 1645842; active = well fitted curve in the direction sought with a large enough effect in the repeat runs; an effect the other way counts as inactive or inconclusive; note: nearly all actives have a fitted effect of over 55% in size; note: potency is the fitted concentration of half-maximal effect). An outline of the steps:
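P450-Glo CYP2C9 system: proluciferin substrate with enzyme in mix containing 0.4% BSA, 10 min at room temperature, then NADPH regeneration solution added and incubated 1 h at 37C. Detection reagent stopped reaction; luminescence read after 20 min as RLU.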

Assay [5] in a line: Primary qHTS for inhibitors of nuclear receptor binding SET domain protein 2 (NSD2) in an isogenic RCH-ACV NSD2 p.E1099K mutant (9B) (AID 1645876). Note: nearly all actives have a fitted effect of over 70% in size. Note: potency is the fitted concentration of half-maximal effect.
Assay [6] in a line: Primary qHTS for inhibitors of nuclear receptor binding SET domain protein 2 (NSD2) in an RCH-ACV wild type WT cells (2C) (AID 1645877). Note: nearly all actives have a fitted effect of over 70% in size. Note: potency is the fitted concentration of half-maximal effect.
The nature of assay [7]: NCATS anti-infectives library activity on HEK293 viability as a counter-qHTS vs the C. elegans viability qHTS (AID 1745854). An outline of the steps: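 CellTiter-Glo luminescence, read on a CCD imager, scored viability of HEK293 cells after 24 hr compound exposure at 37C. Library tested in several concentrations, 1:5 steps, up to 41.7 uM; digitonin served as control.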
The target in assay [8] is Cytochrome P450 3A4 (Homo sapiens) (UniProt P08684). Briefly: Cytochrome P450 family 3 subfamily A member 4 (CYP3A4) small molecule antagonists: luciferase qHTS assay (AID 1645841; active = well fitted curve in the direction sought with a large enough effect in the repeat runs; an effect the other way counts as inactive or inconclusive; note: nearly all actives have a fitted effect of over 45% in size). An outline of the steps:
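P450-Glo CYP3A4 enzyme with proluciferin substrate was preincubated with DMSO-dissolved compounds for 10 min at room temperature. NADPH regeneration solution started a 1 h reaction. Detection reagent stopped it, and luminescence was read after 20 min.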

“And” between values parts separate entries of the source, which are not always exact repeats. Equal values may be shown once. Records with an inconclusive call do not appear. The source made the active and inactive calls. Unless noted, calls come from the whole dose curve; as a rule, active = well fitted curve in the direction sought with a large enough effect; inconclusive = small, poorly fitted or top-dose-only effect, or another doubt; inactive = no such curve, though single readings can be large; an effect the other way counts as inactive or inconclusive. Where a SMILES comes first, the peptide text is derived from it. [ ]: non-standard residue; d: D form. pGlu = O=C1CC[C@@H](C(=O)O)N1

Cytochrome P450 2C9 (Homo sapiens), sequence (P11712 whole entry, looked up): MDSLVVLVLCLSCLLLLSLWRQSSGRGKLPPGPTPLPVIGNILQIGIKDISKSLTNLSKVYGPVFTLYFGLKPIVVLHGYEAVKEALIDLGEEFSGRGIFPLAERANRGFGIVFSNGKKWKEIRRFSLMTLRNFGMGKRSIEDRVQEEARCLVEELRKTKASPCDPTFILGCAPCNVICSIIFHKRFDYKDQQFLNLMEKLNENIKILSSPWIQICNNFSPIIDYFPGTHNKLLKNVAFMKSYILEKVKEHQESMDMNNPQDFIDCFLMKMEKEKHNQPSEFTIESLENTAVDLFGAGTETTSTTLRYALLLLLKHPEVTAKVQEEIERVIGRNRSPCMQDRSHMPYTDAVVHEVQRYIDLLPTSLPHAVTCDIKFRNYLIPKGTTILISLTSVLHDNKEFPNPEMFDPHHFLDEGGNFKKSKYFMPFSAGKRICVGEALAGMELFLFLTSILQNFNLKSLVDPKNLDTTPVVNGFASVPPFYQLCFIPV
Cytochrome P450 2D6 (Homo sapiens), sequence (P10635 whole entry, looked up): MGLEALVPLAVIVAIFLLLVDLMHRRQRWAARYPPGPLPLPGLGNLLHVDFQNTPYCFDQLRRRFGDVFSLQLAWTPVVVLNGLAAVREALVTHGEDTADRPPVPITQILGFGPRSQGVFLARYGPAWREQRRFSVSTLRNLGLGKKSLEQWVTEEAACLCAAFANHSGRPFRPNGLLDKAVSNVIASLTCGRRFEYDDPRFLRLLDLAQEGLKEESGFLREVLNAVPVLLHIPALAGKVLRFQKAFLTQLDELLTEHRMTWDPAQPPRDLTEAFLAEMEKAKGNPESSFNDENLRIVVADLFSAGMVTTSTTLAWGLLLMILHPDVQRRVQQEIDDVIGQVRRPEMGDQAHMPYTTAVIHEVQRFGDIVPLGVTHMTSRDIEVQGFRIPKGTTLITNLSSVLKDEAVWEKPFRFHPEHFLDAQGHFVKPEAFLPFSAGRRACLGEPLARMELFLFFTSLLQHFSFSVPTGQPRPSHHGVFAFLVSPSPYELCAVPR
Cytochrome P450 3A4 (Homo sapiens), sequence (P08684 whole entry, looked up): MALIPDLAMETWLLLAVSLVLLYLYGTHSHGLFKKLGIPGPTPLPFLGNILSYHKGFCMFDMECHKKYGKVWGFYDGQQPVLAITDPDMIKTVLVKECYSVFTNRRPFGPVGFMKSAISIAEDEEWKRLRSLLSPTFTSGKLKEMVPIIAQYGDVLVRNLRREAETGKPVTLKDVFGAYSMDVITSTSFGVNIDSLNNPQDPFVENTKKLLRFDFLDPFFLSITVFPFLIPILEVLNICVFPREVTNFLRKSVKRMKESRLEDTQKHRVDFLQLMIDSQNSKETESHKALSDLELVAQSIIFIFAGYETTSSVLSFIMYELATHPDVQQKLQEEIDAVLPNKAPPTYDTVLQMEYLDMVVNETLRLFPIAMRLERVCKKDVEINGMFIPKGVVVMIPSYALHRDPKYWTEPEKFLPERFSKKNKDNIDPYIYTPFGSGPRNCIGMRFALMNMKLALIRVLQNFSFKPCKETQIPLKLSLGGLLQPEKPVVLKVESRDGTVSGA

As for `CCCCCCn1c(=O)c2c(ncn2C)n(C)c1=O`, the Potency entry in assay [1], in assay [2], in assay [3], in assay [4], in assay [5] and in assay [6] was “inactive” throughout.
Take `O=C(O)c1[nH]n(-c2ccc(S(=O)(=O)O)cc2)c(=O)c1N=Nc1ccc(S(=O)(=O)O)cc1`: the Potency entry in assay [1], in assay [2], in assay [3], in assay [4], in assay [5] and in assay [6] was “inactive” in each case.
As for `O=C1NCCN1CCN1CCC(c2cn(-c3ccc(F)cc3)c3ccc(Cl)cc23)CC1`, the Potency result in assay [1] is “inactive”. The Potency in assay [2] is 11.2 µM (active); in assay [3], 1.55 µM (active); in assay [5], 3.76 µM (active); in assay [6], 2.11 µM (active).
Take `COc1cc(C(=O)NC2CCCNC2)cc(OC)c1OC` (stereo unspecified): the Potency entry in assay [1], in assay [2], in assay [3], in assay [5] and in assay [6] was “inactive” throughout.
With `COc1c(C)c2c(c(O)c1C/C=C(\C)CCC(=O)OCCN1CCOCC1)C(=O)OC2`, the Potency entry in assay [1], in assay [2] and in assay [7] was “inactive” in each case. The Potency is 13.8 µM (active) in assay [3]; 473 nM (active) and 525 nM (active) in assay [5]; 0.376 µM (active) in assay [6].
On to `COc1cc2nc(Cl)nc(N)c2cc1OC`, for which the Potency entry in assay [1], in assay [2] and in assay [4] was “inactive” throughout.
For the molecule `OC1(c2ccc(Cl)cc2)CCNCC1`, the Potency entry in assay [1], in assay [2], in assay [5] and in assay [6] was “inactive” each time. The Potency in assay [3] is 15.5 µM (active).
Turning to `CC(=O)[C@@]1(O)CC[C@H]2[C@@H]3C[C@H](C)C4=CC(=O)CC[C@]4(C)[C@H]3CC[C@@]21C`, the Potency entry in assay [1], in assay [2] and in assay [3] was “inactive” each time. In addition, the Potency in assay [5] is 23.7 µM (active); in assay [6] it was 15 µM (active).
For the molecule `CCCCCC(=O)O[C@]1(C(C)=O)CC[C@H]2[C@@H]3CCC4=CC(=O)CC[C@]4(C)[C@H]3CC[C@@]21C`, the Potency result in assay [1] and in assay [2] was “inactive” throughout. The figures for the Potency in assay [3], in assay [4] and in assay [6] were 13.8 µM (active), 4.9 µM (active) and 10.6 µM (active), respectively.
For the molecule `COc1cc2c(cc1OC)C(=O)CC2`, the Potency result in assay [1], in assay [2], in assay [3], in assay [4] and in assay [6] was “inactive” in each case.
Regarding `CCCCCC[C@@H](CCC)C(=O)O`, the Potency entry in assay [1], in assay [2], in assay [3], in assay [5] and in assay [6] was “inactive” each time.
Regarding `Cc1c(C)c2c(c(C)c1OC(=O)CCC(=O)OCCO)CC[C@@](C)(CCC[C@H](C)CCC[C@H](C)CCCC(C)C)O2`, the Potency result in assay [1] was “inactive”. Besides, the results for the Potency in assay [2], in assay [3] and in assay [5] were 5.62 µM (active), 12.3 µM (active) and 21.1 µM (active), respectively.
Turning to `CO[C@@]1(NC(=O)CSC[C@@H](N)C(=O)O)C(=O)N2C(C(=O)O)=C(CSc3nnnn3C)CS[C@@H]21`, the Potency entry in assay [1], in assay [2], in assay [8], in assay [4], in assay [5] and in assay [6] was “inactive” throughout.
For the molecule `Oc1ccccc1-c1nnco1`, the Potency result in assay [1], in assay [2], in assay [3], in assay [5] and in assay [6] was “inactive” each time.
As for `Nc1c(I)cc(I)c(C(=O)N(CCC(=O)O)c2ccccc2)c1I`, the Potency result in assay [1], in assay [2], in assay [3], in assay [5] and in assay [6] was “inactive” in each case.
As to `C[N+]1(CC2COC(c3ccccc3)(c3ccccc3)O2)CCCCC1` (stereo unspecified), the Potency result in assay [1], in assay [2] and in assay [4] was “inactive” in each case. In addition, the Potency in assay [3] is 1.51 µM (active); in assay [6] it was 2.59 µM (active).
Consider `CCNC(=O)[C@@H]1CCCN1C(=O)[C@H](CCCN=C(N)N)NC(=O)[C@H](CC(C)C)NC(=O)CNC(=O)[C@H](Cc1ccc(O)cc1)NC(=O)[C@H](CO)NC(=O)[C@H](Cc1c[nH]c2ccccc12)NC(=O)[C@H](Cc1cnc[nH]1)NC(=O)[C@@H]1CCC(=O)N1` ([pGlu]HWSYGLRP-NHEt), for which the Potency result in assay [1], in assay [2], in assay [3], in assay [4] and in assay [6] was “inactive” each time.
Regarding `Clc1ccc2c(c1)Nc1ccccc1S2`, the Potency entry in assay [1], in assay [2], in assay [3], in assay [5] and in assay [6] was “inactive” throughout.
Take `O=C(O)CNC(=O)CNC(=O)CNC(=O)CSC(=O)c1ccccc1`: the Potency entry in assay [1], in assay [2] and in assay [4] was “inactive” each time.
On to `CCN(CC)CC(=O)OCC(=O)[C@@]1(O)CC[C@H]2[C@@H]3CCC4=CC(=O)CC[C@]4(C)[C@H]3[C@@H](O)C[C@@]21C`, for which the Potency entry in assay [1], in assay [2], in assay [3] and in assay [4] was “inactive” each time. Further, the Potency in assay [6] is 0.0944 µM (active).
With `CC(=O)/C=C/C=C1/C2CCC(C2)C1(C)C` (stereo unspecified), the Potency entry in assay [1], in assay [2], in assay [5] and in assay [6] was “inactive” throughout. In assay [3], the Potency was 17.4 µM (active).
Consider `CCOC(=O)O[C@]1(C(=O)OCCl)CC[C@H]2[C@@H]3CCC4=CC(=O)C=C[C@]4(C)[C@H]3[C@@H](O)C[C@@]21C`, for which the Potency entry in assay [1], in assay [2], in assay [3] and in assay [5] was “inactive” each time.
For the molecule `CN(C)C(=O)CNC(=O)Cc1ccccc1`, the Potency result in assay [1], in assay [2], in assay [8], in assay [4], in assay [5] and in assay [6] was “inactive” throughout.
As for `CCC(=O)Oc1ccc2c(c1)CC[C@@H]1[C@@H]2CC[C@@]2(C)[C@H]1C[C@@H](OC(=O)CC)[C@@H]2OC(=O)CC`, the Potency result in assay [1] and in assay [2] was “inactive” each time. In addition, the Potency in assay [4] is 8.71 µM (active).
For the molecule `CC(=O)OCC(=O)[C@@]1(O)CCC2C3CCC4=CC(=O)CC[C@]4(C)C3[C@@H](O)C[C@@]21C` (stereo partly specified), the Potency entry in assay [1], in assay [2], in assay [3] and in assay [5] was “inactive” throughout. The Potency in assay [6] was 0.15 µM (active).
Take `C[C@]12CCC(=O)C=C1CC[C@@H]1[C@@H]2[C@@H](O)C[C@@]2(C)[C@H]1CC[C@]2(O)C(=O)COC(=O)CCC(=O)O`: the Potency entry in assay [1], in assay [2], in assay [3] and in assay [4] was “inactive” throughout. Besides, in assay [6], the Potency is 1.88 µM (active).
For `CCCCCCCCCCCCCCCC[N+](C)(C)Cc1ccccc1`, in assay [1], the Potency entry is “inactive”. The Potency was 22.4 µM (active) in assay [2], 0.195 µM (active) in assay [3], 0.75 µM (active) in assay [5] and 0.668 µM (active) in assay [6].
For `Nc1c[n+](N2CCOCC2)no1` the same measures were “inactive”, “inactive”, “inactive”, “inactive” and “inactive”.
On to `Cc1onc(-c2c(Cl)cccc2Cl)c1C(=O)Cl`, for which the Potency result in assay [1], in assay [2], in assay [3], in assay [5] and in assay [6] was “inactive” each time.
As to `O=C(CCCCC(=O)Nc1c(I)cc(I)c(C(=O)O)c1I)Nc1c(I)cc(I)c(C(=O)O)c1I`, the Potency entry in assay [1], in assay [2], in assay [3], in assay [5] and in assay [6] was “inactive” each time.
In the case of `CC(=O)OCC(=O)[C@@]1(O)[C@H](OC(C)=O)C[C@H]2[C@@H]3CCC4=CC(=O)C=C[C@]4(C)[C@@]3(F)[C@@H](O)C[C@@]21C`, the Potency result in assay [1], in assay [2], in assay [3] and in assay [4] was “inactive” throughout. For the same molecule, in assay [6], the Potency was 0.0596 µM (active).
In the case of `Cc1cccc(N(C)C(=S)Oc2ccc3c(c2)C2CCC3C2)c1` (stereo unspecified), the Potency result in assay [1], in assay [2] and in assay [5] was “inactive” throughout. Further, the Potency in assay [4] was 7.76 µM (active).
